Hits are enriched below; roughly 4.1% of the tested compounds scored in any of these assays.
ALR inh: blocks human ALR sulfhydryl oxidase activity | 290,000 compounds, 3.8% hits | AID 485317 | inhibition, % (concentration not given with the values) | purified ALR, DTT oxidation, H2O2 HRP-luminol luminescence;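 active = mean replicate inhibition above about 79%, with every replicate also reaching it, limit read from the data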
Target sequence (P55789 whole entry, looked up): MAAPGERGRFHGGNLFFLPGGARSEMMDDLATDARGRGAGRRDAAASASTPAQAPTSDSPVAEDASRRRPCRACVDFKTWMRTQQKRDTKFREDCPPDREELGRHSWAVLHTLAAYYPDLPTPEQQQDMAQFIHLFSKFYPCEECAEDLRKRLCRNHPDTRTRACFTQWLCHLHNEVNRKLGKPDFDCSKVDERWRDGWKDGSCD
Casp6 inh: caspase-6 (human) enzyme inhibition; purified caspase-6, Z-VEID-R110 cleavage fluorescence; inhibition, % at 12.5 µM; 350,000 compounds, 0.53% hits; P55212;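 active = mean inhibition across replicates at least about 35%, with every replicate also reaching that limit, limit read from the data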;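 also: 0% = median of neutral control wells and 100% = no fluorescence left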
PglD inh: PglD (C. jejuni) enzyme inhibition; purified PglD enzyme, DTNB colorimetric CoA detection; inhibition, % at 12.5 µM; 360,000 compounds, 0.098% hits; AID 602405; in the data active = inhibition above about 16%, passing the limit was not always enough
NSD2 HMT inh: blocks human histone methyltransferase NSD2. NSD2 peptide methylation, AlphaScreen, 120 min. inhibition, % at 12.5 µM. 310,000 compounds, 0.54% hits. AID 743445; in the data active = inhibition above about 50%
CFTR F508del cor: CFTR F508del correction in bronchial cells; CFBE cells, YFP halide quenching; stimulated with forskolin plus potentiator P3; % fluorescence drop versus neutral controls; 350,000 compounds, 0.36% hits; activity (quench increase), % at 7.58 µM;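 active = mean added fluorescence quench of at least 8% versus neutral control, with both replicates also reaching 8%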;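 also: cells transiently co-express mutant CFTR-F508del with the halide-sensitive YFP; corrector assay measuring rescue of mutant channel to the surface after 24 h compound exposure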
Env fusion inh: blocks HIV Env-driven cell-cell fusion; HeLa-JRFL Env/CEM21 cell fusion, luciferase; inhibition, % at 12.3 µM; 360,000 compounds, 1.1% hits; AID 651610;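 active = mean replicate inhibition score of at least 50 and every replicate individually at or above 50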;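 also: 0% = plate neutral controls and 100% = maraviroc near 300 nM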
Numbers without * were called inactive; . = not tested or not shown; [ ] = remark or other dose.

SMILES	ALR inh	Casp6 inh	PglD inh	NSD2 HMT inh	CFTR F508del cor	Env fusion inh
Cc1noc(C)c1S(=O)(=O)N(C)C[C@H]1Oc2ccc(NC(=O)CCCCCC(=O)Nc3ccccc3N)cc2CC(=O)N([C@@H](C)CO)C[C@@H]1C	.	-2	.	.	-2	.
CCn1c(N)[n+](CC(=O)Nc2ccc(SC(F)F)cc2)c2ccccc21	89*	3	-6	6	2	-73
CCC(=O)N(C)C[C@H]1Oc2cc(C#CCC(C)C)ccc2S(=O)(=O)N([C@@H](C)CO)C[C@H]1C	.	-2	0	.	-1	-2[16.7 µM]
Cc1cc2c([nH]c3ccccc32)c2c1OC(C)(C)C=C2	6	0	2	.	-1	.
Clc1ccc(OCc2nnc(SCc3nc4ccccc4[nH]3)n2Cc2ccco2)cc1	-1	.	4	2	.	56*
Nc1ccc(S(=O)(=O)NNC(=O)C(=O)NNc2ccccn2)cc1	99*	-4	-4	-2	.	.
O=C(Nc1ccccc1)c1nnsc1S(=O)c1ccc(Cl)cc1 (configuration not stated)	98*	.	12	1	.	.
COc1cc(NS(=O)(=O)c2ccc(NC(=O)/C=C/c3cccc([N+](=O)[O-])c3)cc2)ncn1	89*	0	.	3	0	21
CC1(C)CC(=O)C(C(C2=C(O)CC(C)(C)CC2=O)c2ccc([N+](=O)[O-])cc2)C(=O)C1 (configuration not stated)	23	3	.	2	1	.
O=C(Nc1cccc(F)c1)N1CCCCN2[C@H](C1)[C@H](c1ccc(C#Cc3ccccc3)cc1)[C@@H]2CO	.	.	1	.	5	.
Cc1nnc(NC(=O)c2nc(S(=O)(=O)Cc3ccccc3)ncc2Cl)s1	99*	5	3	.	2	-139
CN(C)C(=O)c1ccc(NC(=O)c2cccc(S(=O)(=O)N3CCCCCC3)c2)cc1	-5	1	0	1	1	5
CN(Cc1nc2ccccc2n1C)c1ccccc1	99*	0	-2	4	-2	-8
CNC[C@@H]1Oc2cc(C#Cc3ccccn3)ccc2S(=O)(=O)N([C@H](C)CO)C[C@H]1C	.	-2	0	.	-3	3[16.7 µM]
C[C@@H]1CN([C@@H](C)CO)C(=O)c2cc(-c3ccccc3F)cnc2O[C@H]1CN(C)C(=O)c1ccccn1	.	-2	-2	.	-4	3[16.7 µM]
Cc1ccc(S(=O)(=O)NC(Cc2ccccc2)C(=O)NN)cc1 (configuration not stated)	-7	-1	-2	.	0	-2
CCOc1cc(/C=N/Nc2nc(N3CCCC3)nc(N3CCCC3)n2)ccc1O	99*	.	0	7	.	-98
C[C@@H]1CN([C@H](C)CO)C(=O)Cc2cc(NS(=O)(=O)c3ccccc3)ccc2O[C@@H]1CN(C)CC1CC1	.	-2	6	.	-2	.
CC(OC(=O)c1ccc(NC(=O)CC#N)cc1)C(=O)Nc1ccc2c(c1)OCCO2 (configuration not stated)	97*	4	.	0	2	.
COc1ccc(NC(=S)NCc2ccc(F)cc2)c(OC)c1	99*	-1	1	4	-2	12
CNc1ccc(C2(O)C(=O)c3ccccc3C2=O)cc1	83*	-4	1	0	4	9
C=CCN1C(=O)CSC1=Nc1ccc(O)cc1	99*	.	.	-3	.	27
CCC(=O)N1C[C@H](C)[C@@H](OC)CN(C)C(=O)c2ccc(NC(=O)C3CCOCC3)cc2OC[C@@H]1C	.	0	.	.	0	.
Cc1ccc(NC2CCCN(C(=O)c3cc4ncccn4n3)C2)cc1C (configuration not stated)	83*	-1	5	17	0	-4
C[C@H]1CN([C@@H](C)CO)C(=O)c2cccc(NC(=O)Nc3ccc(C(F)(F)F)cc3)c2O[C@@H]1CN(C)C(=O)Nc1cccc2ccccc12	.	-2	-1	.	4	14[16.7 µM]
Cc1ccc(S(=O)(=O)N[C@H]2C=C[C@H](CC(=O)N3CCC(Cc4ccccc4)CC3)O[C@H]2CO)cc1	.	-9	-1	.	-1	76*[16.7 µM]

Screens from PubChem.
